Test results taken from PubChem BioAssay (EPA / NIEHS).
Results filed as inconclusive are left out. Calls of active or inactive are those of the source. Rule for the calls: active = hit-call score of the fitted dose curve at least 0.9, where 1 is the maximum; inconclusive = response in the unintended direction; inactive = score below 0.9.

Tests used:
[1] = molecular target: human c-Jun N-terminal Kinases (JNK2), MAPK9 (gene 5601) (UniProt P45984); experiment: NVS_ENZ_hJNK2: NovaScreen (NVS) Enzymatic Assay for human c-Jun N-terminal Kinases (JNK2) (AID 2283171)
Summary of the method: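 Cell-free recombinant human JNK2 activity assay; fluorescent substrate and product separated by electrophoretic mobility shift, read 1 h after dosing. Primary duplicate screen at 25 uM; actives run in concentration-response up to 50 uM, relative to DMSO.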

[2] = molecular target: Glycogen synthase kinase-3 beta (Homo sapiens) (UniProt P49841); experiment: NVS_ENZ_hGSK3b: NovaScreen (NVS) Enzymatic Assay for human Glycogen Synthase Kinase-3 beta (GSK3b) (AID 2283165)
Sequence of Glycogen synthase kinase-3 beta (Homo sapiens) (P49841 whole entry, looked up): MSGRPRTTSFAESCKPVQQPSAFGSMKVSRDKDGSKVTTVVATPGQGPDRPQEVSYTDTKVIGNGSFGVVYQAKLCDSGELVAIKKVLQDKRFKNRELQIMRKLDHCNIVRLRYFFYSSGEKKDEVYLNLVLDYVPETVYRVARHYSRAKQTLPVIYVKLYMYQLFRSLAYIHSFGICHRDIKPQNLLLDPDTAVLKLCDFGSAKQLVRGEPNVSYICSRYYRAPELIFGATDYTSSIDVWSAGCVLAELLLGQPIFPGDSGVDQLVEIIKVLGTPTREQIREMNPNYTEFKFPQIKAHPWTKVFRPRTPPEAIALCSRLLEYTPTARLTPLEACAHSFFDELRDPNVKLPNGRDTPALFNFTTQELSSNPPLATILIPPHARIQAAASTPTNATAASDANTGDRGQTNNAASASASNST
Summary of the method: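 Recombinant enzyme with specific fluorescent substrate, 1 h, product separated by electrophoretic mobility shift. Primary duplicate screen at 25 uM; actives (e.g. 30% inhibition) followed in singleton concentration-response to 50 uM. Signal loss fitted versus DMSO.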

[3] = molecular target: human Phosphodiesterase 5 (PDE5), PDE5A (gene 8654) (UniProt O76074); experiment: NVS_ENZ_hPDE5: NovaScreen (NVS) Enzymatic Assay for human Phosphodiesterase 5 (PDE5) (AID 2283194)
Summary of the method: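 Recombinant human PDE5 with specific substrate, read 1 h after dosing by fluorescence with electrophoretic mobility-shift separation of substrate and product. Initial single-concentration duplicate screen at 25 uM, actives followed in concentration series; loss of activity versus DMSO.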

[4] = molecular target: human LYN Proto-Oncogene, Src family Tyrosine Kinase (LynA), LYN (gene 4067) (UniProt P07948); experiment: NVS_ENZ_hLynA: NovaScreen (NVS) Enzymatic Assay for human LYN Proto-Oncogene, Src family Tyrosine Kinase (LynA) (AID 2283173)
Summary of the method: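 Recombinant kinase with fluorescent substrate; product separated from substrate by electrophoretic mobility shift and read 1 h after dosing. Duplicate screen at 25 uM, then concentration-response up to 50 uM; activity scored as signal loss against DMSO.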

[5] = molecular target: human Phosphodiesterase 4A1 (PDE4A1), PDE4A (gene 5141) (UniProt P27815); experiment: NVS_ENZ_hPDE4A1: NovaScreen (NVS) Enzymatic Assay for human Phosphodiesterase 4A1 (PDE4A1) (AID 2283191)
Sequence of human Phosphodiesterase 4A1 (PDE4A1), PDE4A (gene 5141) (P27815 whole entry, looked up): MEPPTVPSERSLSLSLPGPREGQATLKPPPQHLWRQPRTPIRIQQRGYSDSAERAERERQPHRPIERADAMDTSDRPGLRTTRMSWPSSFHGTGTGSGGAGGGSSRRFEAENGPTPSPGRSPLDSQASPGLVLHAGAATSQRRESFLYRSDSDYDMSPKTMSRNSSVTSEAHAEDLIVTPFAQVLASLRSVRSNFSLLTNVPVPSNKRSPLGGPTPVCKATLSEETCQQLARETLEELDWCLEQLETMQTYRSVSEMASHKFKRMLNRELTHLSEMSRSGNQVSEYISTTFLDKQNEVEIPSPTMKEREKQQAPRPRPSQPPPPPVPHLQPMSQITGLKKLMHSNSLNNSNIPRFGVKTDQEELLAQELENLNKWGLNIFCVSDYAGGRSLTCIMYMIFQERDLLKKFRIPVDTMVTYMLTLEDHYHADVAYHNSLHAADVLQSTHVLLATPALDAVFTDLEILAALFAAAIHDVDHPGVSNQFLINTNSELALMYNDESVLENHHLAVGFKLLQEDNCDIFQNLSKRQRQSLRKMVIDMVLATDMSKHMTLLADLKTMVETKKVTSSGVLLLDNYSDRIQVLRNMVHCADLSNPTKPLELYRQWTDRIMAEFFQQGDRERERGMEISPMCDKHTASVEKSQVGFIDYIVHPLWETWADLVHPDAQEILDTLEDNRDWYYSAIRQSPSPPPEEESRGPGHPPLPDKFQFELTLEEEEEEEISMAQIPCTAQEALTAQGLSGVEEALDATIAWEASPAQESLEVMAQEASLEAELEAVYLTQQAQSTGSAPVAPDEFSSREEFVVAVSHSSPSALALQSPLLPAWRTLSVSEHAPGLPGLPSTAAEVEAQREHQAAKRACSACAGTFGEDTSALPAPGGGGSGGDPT
Summary of the method: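 Cell-free recombinant human PDE4A1 with fluorescent substrate; product separated by electrophoretic mobility shift, 1 h. Screened at 25 uM, then up to 50 uM in concentration-response; loss of signal fitted against DMSO.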

[6] = molecular target: human Matrix Metalloproteinase-2 (MMP2), MMP2 (gene 4313) (UniProt P08253); experiment: NVS_ENZ_hMMP2: NovaScreen (NVS) Enzymatic Assay for human Matrix Metalloproteinase-2 (MMP2) (AID 2283184)
Summary of the method: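 Cell-free recombinant MMP2 activity with a fluorescent substrate, read 1 h after dosing. Primary screen in duplicate at 25 uM; actives then run in concentration series; loss of signal fitted versus DMSO.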

[7] = molecular target: cAMP-dependent protein kinase catalytic subunit alpha (Homo sapiens) (UniProt P17612); experiment: NVS_ENZ_hPKA: NovaScreen (NVS) Enzymatic Assay for human Protein Kinase A (PKA) (AID 2283192)
Summary of the method: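 Recombinant human PKA with specific fluorescent substrate, product separated by electrophoretic mobility shift, read 1 h after dosing. Primary screen at 25 uM in duplicate; actives then run in concentration-response up to 50 uM, activity relative to DMSO.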

[8] = molecular target: human Protein Phosphatase, Mg2+/Mn2+ Dependent 1A (PPM1A), PPM1A (gene 5494) (UniProt P35813); experiment: NVS_ENZ_hPPM1A: NovaScreen (NVS) Enzymatic Assay for human Protein Phosphatase, Mg2+/Mn2+ Dependent 1A (PPM1A) (AID 2283198)
Sequence of human Protein Phosphatase, Mg2+/Mn2+ Dependent 1A (PPM1A), PPM1A (gene 5494) (P35813 whole entry, looked up): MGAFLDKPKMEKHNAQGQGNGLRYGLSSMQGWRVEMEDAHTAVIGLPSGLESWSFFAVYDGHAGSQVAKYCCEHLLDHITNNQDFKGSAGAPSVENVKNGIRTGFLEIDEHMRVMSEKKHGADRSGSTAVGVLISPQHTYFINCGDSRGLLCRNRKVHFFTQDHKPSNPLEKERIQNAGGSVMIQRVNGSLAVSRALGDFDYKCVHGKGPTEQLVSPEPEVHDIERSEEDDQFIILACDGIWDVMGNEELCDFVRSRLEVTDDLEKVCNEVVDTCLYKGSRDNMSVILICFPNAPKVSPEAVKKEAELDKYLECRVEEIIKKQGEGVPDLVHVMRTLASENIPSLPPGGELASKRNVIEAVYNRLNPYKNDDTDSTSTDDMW
Summary of the method: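 Cell-free recombinant PPM1A phosphatase assay with fluorescent substrate, read 1 h after dosing by electrophoretic mobility shift. Chemicals screened in duplicate at 25 uM, then in concentration-response up to 50 uM; loss of activity versus DMSO.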

[9] = molecular target: Serine/threonine-protein phosphatase PP1-alpha catalytic subunit (Homo sapiens) (UniProt P62136); experiment: NVS_ENZ_hPPP1CA: NovaScreen (NVS) Enzymatic Assay for human Protein Phosphatase 1 Aatalytic subunit Alpha (PPP1CA) (AID 2283200)
Sequence of Serine/threonine-protein phosphatase PP1-alpha catalytic subunit (Homo sapiens) (P62136 whole entry, looked up): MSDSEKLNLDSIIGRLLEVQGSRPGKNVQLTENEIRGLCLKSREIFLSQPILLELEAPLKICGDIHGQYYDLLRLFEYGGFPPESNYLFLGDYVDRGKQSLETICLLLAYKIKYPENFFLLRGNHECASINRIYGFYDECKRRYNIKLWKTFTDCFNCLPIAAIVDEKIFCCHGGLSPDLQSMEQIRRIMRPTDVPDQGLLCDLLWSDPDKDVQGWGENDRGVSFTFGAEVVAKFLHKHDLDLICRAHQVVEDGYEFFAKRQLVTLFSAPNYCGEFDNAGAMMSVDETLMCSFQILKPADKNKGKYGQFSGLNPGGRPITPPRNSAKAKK
Summary of the method: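 Recombinant enzyme activity read by fluorescence with electrophoretic mobility shift separating substrate from product, 1.33 h after dosing; loss of signal vs DMSO baseline. Primary screen in duplicate at 25 uM; actives retested in concentration-response up to 50 uM.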

[10] = molecular target: human Janus Kinase 2 (Jak2), JAK2 (gene 3717) (UniProt O60674); experiment: NVS_ENZ_hJak2: NovaScreen (NVS) Enzymatic Assay for human Janus Kinase 2 (Jak2) (AID 2283169)
Sequence of human Janus Kinase 2 (Jak2), JAK2 (gene 3717) (O60674 whole entry, looked up): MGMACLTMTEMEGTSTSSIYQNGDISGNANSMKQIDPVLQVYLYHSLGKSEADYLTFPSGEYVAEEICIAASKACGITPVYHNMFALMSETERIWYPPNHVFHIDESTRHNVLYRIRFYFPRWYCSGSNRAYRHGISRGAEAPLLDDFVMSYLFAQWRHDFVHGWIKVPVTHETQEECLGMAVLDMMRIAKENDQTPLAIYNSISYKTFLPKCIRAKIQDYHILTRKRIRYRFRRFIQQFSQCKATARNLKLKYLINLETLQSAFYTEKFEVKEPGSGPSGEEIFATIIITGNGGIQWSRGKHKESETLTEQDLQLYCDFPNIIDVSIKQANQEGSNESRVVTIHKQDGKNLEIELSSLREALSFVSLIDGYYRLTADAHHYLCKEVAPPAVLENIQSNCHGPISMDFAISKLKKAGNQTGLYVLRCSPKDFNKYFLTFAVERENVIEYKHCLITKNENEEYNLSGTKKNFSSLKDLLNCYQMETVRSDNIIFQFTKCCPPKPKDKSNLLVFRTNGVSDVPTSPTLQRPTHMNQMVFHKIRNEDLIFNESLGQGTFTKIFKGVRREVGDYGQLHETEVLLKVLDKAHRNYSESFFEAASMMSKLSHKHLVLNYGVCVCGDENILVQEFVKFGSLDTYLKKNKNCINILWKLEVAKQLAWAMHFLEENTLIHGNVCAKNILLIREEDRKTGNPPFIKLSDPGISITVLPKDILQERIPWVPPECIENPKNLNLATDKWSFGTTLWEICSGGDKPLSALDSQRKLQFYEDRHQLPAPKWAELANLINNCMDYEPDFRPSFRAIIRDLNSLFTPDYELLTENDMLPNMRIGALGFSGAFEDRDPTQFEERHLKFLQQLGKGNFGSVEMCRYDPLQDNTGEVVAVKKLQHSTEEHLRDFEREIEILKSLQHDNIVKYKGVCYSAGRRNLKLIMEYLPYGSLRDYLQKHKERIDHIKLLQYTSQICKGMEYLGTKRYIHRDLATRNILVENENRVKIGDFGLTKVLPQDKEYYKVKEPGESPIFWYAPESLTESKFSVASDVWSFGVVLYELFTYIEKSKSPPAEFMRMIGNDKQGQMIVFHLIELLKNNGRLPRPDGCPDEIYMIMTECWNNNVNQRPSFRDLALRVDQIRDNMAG
Summary of the method: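 Cell-free recombinant human JAK2 enzyme activity assay, fluorescence/electrophoretic mobility shift read 1 h after dosing. Screened in duplicate at 25 uM, then concentration-response up to 50 uM; activity as signal loss relative to DMSO.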

[11] = molecular target: human Mitogen- and Stress-activated Protein Kinase-1 (Msk1), RPS6KA5 (gene 9252) (UniProt O75582); experiment: NVS_ENZ_hMsk1: NovaScreen (NVS) Enzymatic Assay for human Mitogen- and Stress-activated Protein Kinase-1 (Msk1) (AID 2283187)
Summary of the method: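 Recombinant kinase with fluorescent substrate; product separated by electrophoretic mobility shift, read 1 h after dosing. Screened in duplicate at 25 uM; hits (e.g. ≥30% inhibition) tested in concentration–response up to 50 uM. DMSO baseline.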

[12] = molecular target: human Protein Tyrosine Phosphatase Non-receptor Type 1 (PTPN1), PTPN1 (gene 5770) (UniProt P18031); experiment: NVS_ENZ_hPTPN1: NovaScreen (NVS) Enzymatic Assay for human Protein Tyrosine Phosphatase Non-receptor Type 1 (PTPN1) (AID 2283201)
Sequence of human Protein Tyrosine Phosphatase Non-receptor Type 1 (PTPN1), PTPN1 (gene 5770) (P18031 whole entry, looked up): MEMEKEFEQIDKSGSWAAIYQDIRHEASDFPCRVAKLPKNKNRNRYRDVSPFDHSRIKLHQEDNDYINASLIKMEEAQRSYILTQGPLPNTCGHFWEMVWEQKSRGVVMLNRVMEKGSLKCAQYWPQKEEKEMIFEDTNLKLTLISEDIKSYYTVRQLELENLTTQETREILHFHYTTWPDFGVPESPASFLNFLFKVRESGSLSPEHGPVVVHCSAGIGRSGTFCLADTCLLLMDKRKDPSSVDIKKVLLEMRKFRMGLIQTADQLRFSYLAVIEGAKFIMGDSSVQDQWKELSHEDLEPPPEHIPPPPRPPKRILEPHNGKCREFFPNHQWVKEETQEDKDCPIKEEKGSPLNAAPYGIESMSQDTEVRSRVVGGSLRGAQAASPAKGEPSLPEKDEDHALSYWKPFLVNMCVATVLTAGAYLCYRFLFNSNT
Summary of the method: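 Cell-free fluorogenic-substrate activity assay on recombinant enzyme, read 1.33 h after dosing by fluorescence and electrophoretic mobility shift; loss of signal vs DMSO baseline. Primary screen in duplicate at 25 uM, hits then run in concentration-response up to 50 uM.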

[13] = molecular target: human Phosphodiesterase 10 (PDE10), PDE10A (gene 10846) (UniProt Q9Y233); experiment: NVS_ENZ_hPDE10: NovaScreen (NVS) Enzymatic Assay for human Phosphodiesterase 10 (PDE10) (AID 2283195)
Sequence of human Phosphodiesterase 10 (PDE10), PDE10A (gene 10846) (Q9Y233 whole entry, looked up): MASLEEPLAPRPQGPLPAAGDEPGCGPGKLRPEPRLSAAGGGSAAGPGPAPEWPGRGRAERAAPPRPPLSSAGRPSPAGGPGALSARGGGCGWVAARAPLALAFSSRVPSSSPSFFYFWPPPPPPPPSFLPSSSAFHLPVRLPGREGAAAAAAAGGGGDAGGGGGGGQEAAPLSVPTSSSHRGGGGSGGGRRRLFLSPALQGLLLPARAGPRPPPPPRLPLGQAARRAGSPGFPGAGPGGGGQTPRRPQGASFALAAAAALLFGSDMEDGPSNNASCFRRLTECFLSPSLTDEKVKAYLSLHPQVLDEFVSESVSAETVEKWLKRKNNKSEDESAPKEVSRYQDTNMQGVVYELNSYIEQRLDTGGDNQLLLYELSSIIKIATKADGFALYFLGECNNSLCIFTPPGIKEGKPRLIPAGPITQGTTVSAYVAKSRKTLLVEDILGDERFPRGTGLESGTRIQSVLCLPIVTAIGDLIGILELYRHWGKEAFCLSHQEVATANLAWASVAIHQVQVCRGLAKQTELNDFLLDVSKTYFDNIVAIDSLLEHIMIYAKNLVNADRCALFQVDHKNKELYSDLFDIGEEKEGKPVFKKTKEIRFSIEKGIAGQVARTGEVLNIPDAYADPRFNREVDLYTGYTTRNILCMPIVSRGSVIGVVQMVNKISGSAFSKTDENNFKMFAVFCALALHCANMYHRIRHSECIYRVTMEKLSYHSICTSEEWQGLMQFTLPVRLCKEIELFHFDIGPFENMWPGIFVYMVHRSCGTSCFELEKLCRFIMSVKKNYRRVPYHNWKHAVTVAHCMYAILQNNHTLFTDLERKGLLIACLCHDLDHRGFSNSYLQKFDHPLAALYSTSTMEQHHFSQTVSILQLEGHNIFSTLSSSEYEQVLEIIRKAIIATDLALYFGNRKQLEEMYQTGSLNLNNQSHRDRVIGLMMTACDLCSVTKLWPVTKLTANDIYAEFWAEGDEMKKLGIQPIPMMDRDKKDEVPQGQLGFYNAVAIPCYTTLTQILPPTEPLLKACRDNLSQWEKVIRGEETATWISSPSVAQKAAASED
Summary of the method: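 PDE10A, cell-free; 1 h incubation; fluorescence intensity + electrophoretic mobility shift separating substrate/product; DMSO = baseline; 25 uM duplicate primary, CRC up to 50 uM.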

[14] = molecular target: human Phosphoinositide 3-kinase alpha (PI3Ka), PIK3CA (gene 5290) (UniProt P42336); experiment: NVS_ENZ_hPI3Ka: NovaScreen (NVS) Enzymatic Assay for human Phosphoinositide 3-kinase alpha (PI3Ka) (AID 2283196)
Summary of the method: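 Recombinant human PI3Kα with fluorescent substrate, 1 h, product separated by electrophoretic mobility shift; 25 uM duplicate screen, hits (e.g., 30% inhibition) retested singly up to 50 uM; loss of signal vs DMSO.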

[15] = molecular target: Mitogen-activated protein kinase 3 (Homo sapiens) (UniProt P27361); experiment: NVS_ENZ_hMAPK3: NovaScreen (NVS) Enzymatic Assay for human Mitogen-Activated Protein Kinase 3 (MAPK 3) (AID 2283177)
Sequence of Mitogen-activated protein kinase 3 (Homo sapiens) (P27361 whole entry, looked up): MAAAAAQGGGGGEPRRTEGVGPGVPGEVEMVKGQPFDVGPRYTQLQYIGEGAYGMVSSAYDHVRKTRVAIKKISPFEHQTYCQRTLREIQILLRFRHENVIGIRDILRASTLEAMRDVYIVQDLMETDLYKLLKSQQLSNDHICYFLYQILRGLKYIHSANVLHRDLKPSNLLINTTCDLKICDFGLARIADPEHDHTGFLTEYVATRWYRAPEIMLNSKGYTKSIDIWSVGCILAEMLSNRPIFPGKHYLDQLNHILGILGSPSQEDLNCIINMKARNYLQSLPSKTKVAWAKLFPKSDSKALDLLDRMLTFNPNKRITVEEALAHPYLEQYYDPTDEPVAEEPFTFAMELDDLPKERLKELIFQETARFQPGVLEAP
Summary of the method: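 Cell-free enzymatic assay with recombinant protein and specific substrate; fluorescence and electrophoretic mobility shift read-out 1 h after dosing. Primary screen duplicate at 25 uM; actives then run in concentration-response up to 50 uM, loss of signal versus DMSO.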

For `Cc1ccc(C(C)C)c(O)c1`, the outcome [1] was “inactive”.

`Nc1ccccc1N` was tested, and the AC50 [2] was 22.3 µM (active) and the AC50 [3] was 18.1 µM (active).

In the case of `CCOc1ccc2c(c1)C(C)=CC(C)(C)N2`, the outcome [2] is reported as “inactive”.

With `NC(=O)Cn1c(=O)cc(CCN2CCN(c3nccc4sccc34)CC2)c2ccc(F)cc21` the outcome [2] was “inactive”.

In the case of `CC(=O)Oc1ccccc1C(=O)O`, the outcome [2] is reported as “inactive”, the outcome [4] is reported as “inactive” and the outcome [5] is reported as “inactive”. For the same molecule, the outcome [3] was “inactive”.

`C=CCOC(=O)c1ccccc1C(=O)OCC=C` was tested, and the outcome [2] was “inactive”.

With `CCCc1cc(=O)[nH]c(=S)[nH]1` the outcome [2] was “inactive” and the outcome [6] was “inactive”.

In the case of `C=CCc1ccc(O)c(OC)c1`, the outcome [2] is reported as “inactive”.

In the case of `O=C(OCCCCCOC(=O)c1ccccc1)c1ccccc1`, the outcome [2] is reported as “inactive”, the outcome [7] is reported as “inactive” and the outcome [8] is reported as “inactive”. The outcome [9] was “inactive”.

`Nc1nc(N)c2nc(CNc3ccc(C(=O)N[C@@H](CCC(=O)O)C(=O)O)cc3)cnc2n1` was tested, and the AC50 [10] was 21.9 µM (active).

`FC(F)(F)C(F)(F)C(F)(F)C(F)(F)C(F)(F)C(F)(F)CCI` was tested, and the outcome [2] was “inactive”, the outcome [10] was “inactive” and the outcome [11] was “inactive”. The outcome [7] was “inactive”, the AC50 [3] was 19.7 µM (active) and the outcome [9] was “inactive”. For the same molecule, the outcome [12] was “inactive”.

In the case of `CCCCCCCCCCCCCCCCCC(=O)O`, the outcome [10] is reported as “inactive”.

`CCOC(=O)C(C)(C)Oc1ccc(Cl)cc1` was tested, and the outcome [10] was “inactive”, the outcome [13] was “inactive” and the outcome [14] was “inactive”. For the same molecule, the outcome [12] was “inactive”.

For `Cc1ccc(Cl)cc1`, the outcome [15] was “inactive”.

`Cc1ccc(N(C)C)cc1` was tested, and the outcome [2] was “inactive”.
